In PubChem BioAssay:
Calls of active or inactive are those of the source. No rule for the calls is given here.

Target: L-lactate dehydrogenase (Plasmodium falciparum (isolate CDC / Honduras)) (UniProt Q27743)
Experiment: PfLDH activity inhibition – cell lysate, 3D7 strain, counter-screen for P. falciparum growth inhibition project (AID 2304);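 also: 0% = vehicle and 100% = reference inhibitor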
Settings: P. falciparum 3D7 crude extract, LDH APAD/NBT absorbance; at 2 µM; active compounds read high

L-lactate dehydrogenase (Plasmodium falciparum (isolate CDC / Honduras)), sequence (Q27743 whole entry, looked up): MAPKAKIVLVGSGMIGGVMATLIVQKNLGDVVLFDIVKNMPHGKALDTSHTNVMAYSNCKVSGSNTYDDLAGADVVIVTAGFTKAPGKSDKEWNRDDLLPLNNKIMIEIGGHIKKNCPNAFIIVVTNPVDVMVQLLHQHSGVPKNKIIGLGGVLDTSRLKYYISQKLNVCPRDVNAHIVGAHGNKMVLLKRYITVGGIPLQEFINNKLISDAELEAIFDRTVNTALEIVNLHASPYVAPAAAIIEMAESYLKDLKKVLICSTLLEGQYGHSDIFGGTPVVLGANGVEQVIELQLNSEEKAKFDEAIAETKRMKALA

Row | SMILES | inhibition
1 | Cc1ccc(C(C#N)c2ccc3c(C(F)(F)F)cc(C(F)(F)F)nc3n2)cc1 (stereo unspecified) | 2% (inactive)
2 | O=C(/C=C/c1ccc(Cl)c(Cl)c1)N1CCN(C(=O)Nc2ccc(C(F)(F)F)cc2)CC1 | 4% (inactive)
3 | CC(Cl)=CCc1c(C)[nH]c2c(ccc3ccccc32)c1=O | 8% (inactive)
4 | O=C(Nc1cccc(CN2CCCN(Cc3ncc[nH]3)CC2)c1)c1cc2ccccc2s1 | -2% (inactive)
5 | CC(C)c1ccc2c(c1)c(SC(C)(C)C)c(CC(C)(C)C#N)n2Cc1ccc(Cl)cc1 | 8% (inactive)
6 | COc1cc2nc(N3CCN(c4nc(N)c5cc(OC)c(OC)cc5n4)CC3)nc(N)c2cc1OC | -4% (inactive)
7 | COc1cc(NC(=O)c2cccs2)c(OC)cc1NC(=O)Nc1cccc(Cl)c1 | -3% (inactive)
8 | COc1ccc2nccc([C@@H](O)CN3CCC(NC(=O)C(c4cc5ccccc5o4)N4CCN(c5ccccc5)CC4)CC3)c2c1 (stereo partly specified) | -2% (inactive)
9 | CCN(CC)CCN(Cc1ccc(-c2ccc(Cl)cc2)cc1)C(=O)Cn1cc(CN(C)C)c(=O)nc1SCc1ccc(F)cc1 | 1% (inactive)
10 | Cc1[nH]c(C)c(-c2ccc(OCc3ccccc3)cc2)c(=O)c1Br | -2% (inactive)
11 | CSc1sc(NC(=O)Nc2cccc(C(F)(F)F)c2)cc1C#N | -1% (inactive)
12 | Cc1ccc(S(=O)(=O)NC2CCN(c3ccnc4cc(Cl)ccc34)C2)cc1 (stereo unspecified) | -3% (inactive)
13 | COc1ccc2nccc([C@@H](O)CN3CC[C@H](NCc4ccc5c(n4)NC(=O)CS5)[C@H](F)C3)c2c1 | 0% (inactive)
14 | COC(=O)c1ccc(OCC(O)CO)cc1O (stereo unspecified) | 5% (inactive)
15 | COC(=O)c1cc(/C(C)=N/Nc2nc3ccccc3[nH]2)ccc1O | -1% (inactive)
16 | Cc1[nH]c(C)c(-c2ccc(OCCCc3ccccn3)cc2)c(=O)c1Br | 5% (inactive)
17 | Cc1ccc(NC(=O)c2ccc3ncccc3c2)cc1OC1CCN(C(C)C)C1 (stereo unspecified) | 1% (inactive)
18 | CCN(CC1CCN(CC2(O)CCOCC2)CC1)c1cc(C)nc(Nc2ccc(Cl)cc2)n1 | -4% (inactive)
19 | CC(C)c1ccc(NC(=S)NN=Cc2ccccn2)cc1 | -12% (inactive)
20 | Fc1ccccc1CNc1ncc(-c2ccsc2)c(-c2nccs2)n1 | -6% (inactive)
21 | Cc1nc(N)nc(N)c1Oc1cccc(Cl)c1 | 3% (inactive)
22 | Cc1cnc(-c2cccc(C(=O)NC3CCC(CCN4CCc5ccc(C#N)cc5CC4)CC3)c2)[nH]1 (stereo unspecified) | 1% (inactive)
23 | CC1(C)CCNc2cc(NC(=O)c3ccc(-c4ncccc4C(F)(F)F)cc3)ccc21 | -3% (inactive)
24 | COc1ccc(NC(=O)[C@H](Cc2ccccc2)Nc2cc(C)nc(NCCc3cccnc3)n2)cc1 | -4% (inactive)
25 | O=C1SC(=Cc2ccc(O)c(O)c2)C(=O)N1c1ccccc1 | -5% (inactive)
26 | O=C(CCCCCNC(=O)c1ccc(O)c(-c2ccc(Cl)c(Cl)c2)c1)NC1CCCCCC1 | 2% (inactive)

Test system: not listed separately
Experiment: inhibition of 3D7 malaria parasite growth – strain 3D7 (AID 2306);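 also: 0% = DMSO wells and 100% = chloroquine plus artemisinin control wells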
Settings: P. falciparum 3D7 erythrocytic growth, LDH absorbance, 72 h; at 2 µM; active compounds read high

Row | SMILES | growth inhibition
27 | CCC(C(=O)Nc1cc(=O)[nH]c2nc(-c3ccco3)nn12)c1ccccc1 (stereo unspecified) | 87% (active)
28 | O=C(Nc1ccc(-c2csc(-c3nc4ccccc4[nH]3)c2)cc1)Nc1ccc(Cl)c(Cl)c1 | 93% (active)
29 | O=C(Nc1ccc(C(=O)N2CCN(CCN3CCN(c4cccc(C(F)(F)F)c4)CC3)CC2)cc1)c1ccc(C(F)(F)F)cc1 | 95% (active)
30 | COc1ccc(CNC2CCN(C)CC2)cc1-c1ccc(S(=O)(=O)NCc2ccccc2)c(F)c1 | 101% (active)
31 | CCCCN(Cc1cc(Cl)c(OCC)c(OC)c1)c1ccc(C(O)(C(F)(F)F)C(F)(F)F)cc1 | 92% (active)
32 | O=C(NCCCCN1CCN(c2cccc3ccccc23)CC1)c1ccc(NC(=O)c2ccc(Cl)cc2)cc1 | 101% (active)
33 | CCOc1ccccc1[C@H]1[C@H](C(=O)C(C)(C)C)N2c3ccc(Br)cc3C=CC2C12C(=O)c1ccccc1C2=O (stereo partly specified) | 95% (active)
34 | Cc1nnsc1C(=O)Nc1cccc(-c2ccc(-c3nc4ccc(F)cc4[nH]3)s2)c1 | 89% (active)
35 | O=C1C2=C(Nc3ccccc3SC2c2cccs2)c2ccccc21 (stereo unspecified) | 96% (active)
36 | COc1ccc(CCNCCCCCCNCCc2ccc(Cl)cc2)c(Cl)c1OC | 101% (active)
37 | C=CCc1cccc(C)c1OCCCON1C(N)=NC(N)=NC1(C)C | 94% (active)
38 | COc1ccccc1N(C)CCNc1cc(C)nc(Nc2ccccc2)n1 | 96% (active)
39 | CN1CCN(C(C(=O)NCc2cc(Cl)cc(Cl)c2)c2ccccc2-c2ccsc2)CC1 (stereo unspecified) | 95% (active)
40 | CNCCNCc1cccc(-c2ccc(-c3nc4c(C)cccc4[nH]3)s2)c1 | 92% (active)
41 | Cc1ccc(C(C#N)c2ccc3c(C(F)(F)F)cc(C(F)(F)F)nc3n2)cc1 (stereo unspecified) | 96% (active)
42 | O=C(/C=C/c1ccc(Cl)c(Cl)c1)N1CCN(C(=O)Nc2ccc(C(F)(F)F)cc2)CC1 | 98% (active)
43 | CC(Cl)=CCc1c(C)[nH]c2c(ccc3ccccc32)c1=O | 96% (active)
44 | O=C(Nc1cccc(CN2CCCN(Cc3ncc[nH]3)CC2)c1)c1cc2ccccc2s1 | 99% (active)
45 | CC(C)c1ccc2c(c1)c(SC(C)(C)C)c(CC(C)(C)C#N)n2Cc1ccc(Cl)cc1 | 96% (active)
46 | COc1cc2nc(N3CCN(c4nc(N)c5cc(OC)c(OC)cc5n4)CC3)nc(N)c2cc1OC | 101% (active)

Row | SMILES | growth inhibition
47 | COc1cc(NC(=O)c2cccs2)c(OC)cc1NC(=O)Nc1cccc(Cl)c1 | 83% (active)
48 | COc1ccc2nccc([C@@H](O)CN3CCC(NC(=O)C(c4cc5ccccc5o4)N4CCN(c5ccccc5)CC4)CC3)c2c1 (stereo partly specified) | 99% (active)
49 | CCN(CC)CCN(Cc1ccc(-c2ccc(Cl)cc2)cc1)C(=O)Cn1cc(CN(C)C)c(=O)nc1SCc1ccc(F)cc1 | 99% (active)
50 | Cc1[nH]c(C)c(-c2ccc(OCc3ccccc3)cc2)c(=O)c1Br | 97% (active)
51 | CSc1sc(NC(=O)Nc2cccc(C(F)(F)F)c2)cc1C#N | 99% (active)
52 | Cc1ccc(S(=O)(=O)NC2CCN(c3ccnc4cc(Cl)ccc34)C2)cc1 (stereo unspecified) | 99% (active)
53 | COc1ccc2nccc([C@@H](O)CN3CC[C@H](NCc4ccc5c(n4)NC(=O)CS5)[C@H](F)C3)c2c1 | 89% (active)
54 | COC(=O)c1ccc(OCC(O)CO)cc1O (stereo unspecified) | 101% (active)
55 | COC(=O)c1cc(/C(C)=N/Nc2nc3ccccc3[nH]2)ccc1O | 101% (active)
56 | Cc1[nH]c(C)c(-c2ccc(OCCCc3ccccn3)cc2)c(=O)c1Br | 98% (active)
57 | Cc1ccc(NC(=O)c2ccc3ncccc3c2)cc1OC1CCN(C(C)C)C1 (stereo unspecified) | 95% (active)
58 | CCN(CC1CCN(CC2(O)CCOCC2)CC1)c1cc(C)nc(Nc2ccc(Cl)cc2)n1 | 101% (active)
59 | CC(C)c1ccc(NC(=S)NN=Cc2ccccn2)cc1 | 100% (active)
60 | Fc1ccccc1CNc1ncc(-c2ccsc2)c(-c2nccs2)n1 | 86% (active)
61 | Cc1nc(N)nc(N)c1Oc1cccc(Cl)c1 | 94% (active)
62 | Cc1cnc(-c2cccc(C(=O)NC3CCC(CCN4CCc5ccc(C#N)cc5CC4)CC3)c2)[nH]1 (stereo unspecified) | 100% (active)
63 | CC1(C)CCNc2cc(NC(=O)c3ccc(-c4ncccc4C(F)(F)F)cc3)ccc21 | 97% (active)
64 | COc1ccc(NC(=O)[C@H](Cc2ccccc2)Nc2cc(C)nc(NCCc3cccnc3)n2)cc1 | 98% (active)
65 | O=C1SC(=Cc2ccc(O)c(O)c2)C(=O)N1c1ccccc1 | 91% (active)
66 | O=C(CCCCCNC(=O)c1ccc(O)c(-c2ccc(Cl)c(Cl)c2)c1)NC1CCCCCC1 | 92% (active)
